# G9a inh: G9a (human) methyltransferase inhibition; Q96KQ7; G9a H3K9 monomethylation, AlphaScreen, 2 h; Potency, µM (highest dose often 102 µM), without a hit: top-dose activity, negative = inhibition, hits mostly inhibitors; 350,000 tested, 8.8% active; further: on the % scale 0 is the no-effect control and ±100 the full control effect; nearly all actives have a fitted effect of over 75% in size
#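 Using a bead-based AlphaScreen, monomethylated H3K9 product from 2 h room-temperature reactions (G9a 20 nM, peptide 500 nM, SAM 20 uM) was detected with 0.5 ug/mL rabbit anti-H3K9me1 antibody.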
# JMJD2A Tudor: blocks the human JMJD2A Tudor domain; 390,000 tested, 4.4% active; AID 504339; Potency, µM (highest dose often 114 µM), for the others: at the top dose activity change, negative = inhibition, usual class: inhibitors; AlphaScreen JMJD2A-Tudor / H3K4me3 peptide binding; further: on the % scale 0 is the no-effect control and ±100 the full control effect; nearly all actives have a fitted effect of over 50% in size
# BAZ2B block: inhibitors of human BAZ2B bromodomain. AlphaScreen BAZ2B-H3K14Ac peptide displacement. Potency, µM (titrated, usually from 114 µM), for the others: at the top dose activity change, negative = inhibition, most hits filed as inhibitors. 360,000 tested, 4.4% active. AID 504333; further: on the % scale 0 is the no-effect control and ±100 the full control effect; nearly all actives have a fitted effect of over 60% in size
#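 BAZ2B 50 nM plus b-H3(5-23)K14Ac 50 nM, PBS pH 7.4/0.01% Tween-20, 30 min RT; compound added (max 110 uM), 30 min RT; streptavidin donor/Ni-chelate acceptor beads 10 ug/mL final, 20 min dark; AlphaScreen read.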
# HP1b binding inh: HP1-beta chromodomain-methylated histone interaction inhibition | P83916 | AlphaScreen HP1-beta / biotin-H3K9me3 peptide binding | Potency, µM (top dose mostly 114 µM), for inactives: at the top dose activity change, negative = inhibition, actives largely listed as inhibitors | 390,000 tested, 0.56% active | AID 540317; further: nearly all actives have a fitted effect of over 70% in size
#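 Compound inhibition of the preformed complex between 50 nM HP1-beta and 50 nM biotinylated H3K9me3 peptide was read by AlphaScreen. Buffer was PBS pH 7.4 with 0.01% Tween-20. Incubations ran 30 min at room temperature, with 10 ug/mL donor/acceptor beads.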
# Sfp PPTase inh: inhibitors of Bacillus subtilis Sfp phosphopantetheinyl transferase | Q9F4F7 | 310,000 tested, 3.5% active | Biochemical Sfp PPTase activity, qHTS | Potency, µM, for inactives: largest response in the series, negative = inhibition, actives largely listed as inhibitors;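 further: the enzyme is Sfp with the accession as filed and its product quenches rhodamine fluorescence; 0% = enzyme reaction without inhibitor and -100% = no enzyme wells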
#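 Sfp 15 nM + cpd, 15 min RT; start w/ rhodamine-CoA 5 uM, BHQ-2-YbbR 12.5 uM (final); 50 mM Hepes pH 7.6, 10 mM MgCl2, 0.01% NP-40, 0.01% BSA; read 525/598 nm at 0 and 30 min.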
# TDP1 inh: TDP1 (human) enzyme inhibition; recombinant TDP1, AlphaScreen DNA substrate cleavage; Potency, µM (highest dose often 130 µM), for the others: at the top dose activity change, negative = inhibition, actives largely listed as inhibitors; 350,000 tested, 0.28% active; further: on the % scale 0 is the no-effect control and ±100 the full control effect; nearly all actives have a fitted effect of over 40% in size
#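 Compounds were preincubated with Tdp1 (1 nM final) for 15 min at room temperature before substrate (15 nM final) started a 5 min reaction; beads (10 ug/ml final) were then added for 10 min before AlphaScreen detection.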
# * marks the source's active call; other numbers are inactive results; u = inconclusive; x = no result given; [ ] = another dose, or the depositor's remark. Rows were chosen to be rich in hits. Some 12% of all compounds tested hit in one or more screens of this group. The call rests on the fitted dose curve; in most records, active means well fitted curve in the direction sought with a large enough effect; inconclusive means small, poorly fitted or top-dose-only effect, or another doubt; inactive means no such curve, though single readings can be large; an effect the other way counts as inactive or inconclusive. Potency means the concentration at half of the fitted maximal effect.
SMILES,G9a inh,JMJD2A Tudor,BAZ2B block,HP1b binding inh,Sfp PPTase inh,TDP1 inh
COc1ccccc1N1CCN(C2CCN(C(=O)c3cccc(F)c3)CC2)CC1,8.9µM*,28µM*,50µM*,u,-27%,-8%
CC(Nc1ccccc1)c1ccncc1 (centres undefined),8%,-6%,-22%,64%,24%,-1%
Cc1ccc(NC(=S)Nc2cccc3cnccc23)c(C)c1,50µM*,-14%,-22%,-10%,50µM*,5%
Cc1ccc2c(c1)C(=O)C(=O)N2Cc1ccc(F)cc1,x,u,x,u,x,6%
O=S(=O)(NCc1ccccn1)c1cc(Cl)ccc1Cl,79µM*,-7%,-7%,22%,-11%,3%
N#Cc1cc2ccccc2nc1SCc1ccccn1,35µM*,0%,27%,50%,-21%,-9%
CC(=O)C1=C(O)C(=O)N(Cc2cccnc2)C1c1ccc(C(C)C)cc1 (centres undefined),56µM*,-11%,-32%,44%,13%,2%
COc1cc(/C=N/N2CCN(Cc3ccccc3)CC2)cc(OC)c1OC(C)=O,50µM*,u,u,-8%,1%,6%
Cc1cc2c(nc1C)CCCCN2C[C@H](C)O/N=C\[C@@H](C)[C@H](OCc1ccccc1)C(C)C,x,x,x,x,8%,8%[21 µM]
COc1ccc(C)cc1NC(=O)CSc1nc(=O)n(Cc2ccccn2)c2c1CCC2,u,-10%,-8%,19%,x,0%
COc1ccc(C2(C(=O)Nc3ccc(S(=O)(=O)Nc4nc(C)cc(C)n4)cc3)CCCC2)cc1OC,50µM*,-19%,-11%,3%,4%,5%
COc1ccc(NC2C=CS(=O)(=O)C2)c(OC)c1 (centres undefined),6%[2.33 µM],-28%,10%,7%,79µM*,7%
CCCCn1c(N)c(N(CC(C)C)C(=O)C2CCN(C(=O)c3ccc(F)cc3)CC2)c(=O)[nH]c1=O,21%,-15%,-14%,35%,16%,1%
CN(C(=O)CSc1nc(-c2ccc(C(C)(C)C)cc2)c(C#N)c(=O)[nH]1)C1CCCCC1,45µM*,-16%,-27%[57.1 µM],25%,-7%,4%
CCC(=O)CC(NC(=O)OC)c1ccccc1 (centres undefined),x,x,x,x,2%,-1%[21 µM]
COc1cc(CN(C)CC2CCCN(CCc3cccc(C(F)(F)F)c3)C2)ccc1O (centres undefined),45µM*,-25%,-32%,18%,12%,x
CSc1ccc(C(=S)N2CCN(CCO)CC2)cc1,10µM*,-8%,5%,-16%,8.9µM*,0%
CCc1ccc(-n2nc(CO)c(C(=O)NCc3cccnc3)n2)cc1,-3%[59 µM],-2%,-2%,56%,x,7%
CCN(CC)c1ccc(N=Cc2ccc(N(CC)CC)cc2O)cc1,u,40µM*,18µM*,u,u,13%
COc1ccc(C(CNC(=O)C(CCSC)NC(=O)c2ccccc2Cl)N2CCOCC2)cc1 (centres undefined),2%,-6%,-6%,33%,x,-4%
O=C(NNC(=S)Nc1ccc(F)c(Cl)c1)C1CC1,u,-11%,6%,50%,23%,3%
O=C(NCc1n[nH]c(=S)n1-c1ccc(Br)cc1)c1cccs1,10µM*,25µM*,-16%,2%,22%,-1%
O=S(=O)(SC1=NCCN1)c1ccccc1,x,-17%,x,-1%,x,x
CCCCc1n[nH]c(=S)n1Cc1ccccc1,u,4µM*,-27%,8%,9%,0%
COc1cccc(/C=N/c2oc(-c3ccccc3)cc2C#N)c1O,-50%[59 µM],-35%[57.1 µM],u,-20%,u,8%
SMILES,G9a inh,JMJD2A Tudor,BAZ2B block,HP1b binding inh,Sfp PPTase inh,TDP1 inh
C#CCOCCOCCOCCNc1nc(N2CCOCC2)nc(N2CCN(C(=O)CCCCCCCCCCNC(=O)[C@@H]([C@H](C)CC)n3cc(CCCCCN)nn3)CC2)n1,10%[2.33 µM],u,u,7%,x,1%
COC(=O)c1c(-c2ccc(S(C)(=O)=O)cc2)sc2ccc(OC)cc12,x,45µM*,x,11%,x,1%
Cc1ccc(S(=O)(=O)NNC(=O)CCCCC(=O)NNS(=O)(=O)c2ccc(C)cc2)cc1,45µM*,-4%,-12%,44%,17%,-2%
Nc1ncnc2c1ncn2C1O[C@H](CO)[C@@H](O)[C@@H]1O (some centres undefined),9%[59 µM],-6%,-3%,32%,x,x
Cc1ccc(CNC(=O)CCCN2C(=O)c3cccnc3Oc3ccc(Cl)cc32)cc1,-31%[59 µM],-15%,-4%,28%,x,4%
COc1ccc(C2CC(=O)c3cc(-c4nc(-c5cccc([N+](=O)[O-])c5)cs4)c(=O)n(-c4ccccc4C)c3C2)cc1 (centres undefined),3.5µM*,-16%,u,24%,x,3%
O=C(CS(=O)(=O)c1cn(CC(=O)N2CCOCC2)c2ccccc12)Nc1ccccc1,u,9%,x,44%,7%,3%
CC1(C)Cc2ccccc2C(NNC(=O)c2ccccn2)=N1,12%[59 µM],45µM*,32µM*,27%,9%,9%
Cc1cccc(NC(=O)CNC(=O)c2cccc(-n3cccc3)c2)c1C,35µM*,14µM*,14µM*,u,x,x
Cc1c(Cl)cnc(NC(=O)COC(=O)[C@@H](NC(=O)c2ccco2)C(C)C)c1Cl,x,u,x,21%,x,-7%
CC(=O)c1ccccc1Oc1cc(NN2CCCCC2)c([N+](=O)[O-])cc1[N+](=O)[O-],28µM*,u,32µM*,9%,5%,x
CC(=O)c1ccc2c(c1)C1C=CCC1C(c1cc3c(cc1Br)OCO3)N2 (centres undefined),25%[2.33 µM],-31%,-32%,10%,x,0%
O=C(Nc1cc(C(F)(F)F)ccc1N1CCOCC1)C1Cc2ccccc2CN1C(=O)c1ccco1 (centres undefined),u,-9%,-10%,16%,28µM*,2%
CCCCCc1nnc(NC(=O)Cc2cccs2)s1,14µM*,28µM*,45µM*,50µM*,-4%,35µM*
CCCCN1C(=O)CN(C2CCCCC2)C(=O)C1c1ccc(OC(C)C)c(OC)c1 (centres undefined),2%[59 µM],-2%,4%,45%,x,13%
O=C(c1ccc(F)cc1)n1nc(-c2ccccc2)nc1NCc1ccco1,23%[59 µM],21%,5%,54%,x,0%
NC(=S)N=Nc1c(O)[nH]c2c(Br)cc(Br)cc12,2%,-15%,-25%,24%,-1%,5%

# Assay outcomes (PubChem)
